PMC7862700, “An all-to-all approach to the identification of sequence-specific readers for epigenetic DNA modifications on cytosine”

Key:
Experiment in all cases: DAPPL (digital affinity profiling via proximity ligation, sequencing); 10 mM Tris-HCl pH 7.5, 50 mM NaCl, 1 mM DTT, 4% glycerol, room temperature, 30 min; GST-TFs on glutathione beads, 16-mer random dsDNA library, 0.1% formaldehyde crosslink after washing; high values mean tight binding
[1] = biological target: T1, FEV (Homo sapiens, UniProt Q99581 1-238); settings: protein: recombinant; tags: N-terminal GST; dsDNA, one strand shown
T1 sequence: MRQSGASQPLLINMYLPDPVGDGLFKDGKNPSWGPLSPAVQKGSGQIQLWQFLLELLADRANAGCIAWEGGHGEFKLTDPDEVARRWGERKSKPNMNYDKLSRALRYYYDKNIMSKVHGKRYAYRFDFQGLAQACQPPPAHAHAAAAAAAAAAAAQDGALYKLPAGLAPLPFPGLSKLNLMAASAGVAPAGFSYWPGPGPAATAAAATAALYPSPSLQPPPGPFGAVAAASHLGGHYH
Procedure, shortened: (§1)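 Binding signal is each hexamer's read frequency for a factor divided by its frequency in the tag-only sample. The factors were GST-fused human transcription factors from yeast, captured on glutathione beads, DNA-barcoded and pooled with that sample. Pools were incubated with 200 nmole of a random double-stranded 16-mer DNA library in Tris/NaCl/DTT/glycerol buffer at room temperature for 30 min, then washed, crosslinked with 0.1% formaldehyde, proximity-ligated with BsaI/T4 ligase (1 h, 37 °C), PCR-amplified and sequenced on an Illumina NextSeq500.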

[2] = biological target: ETV5 (Homo sapiens, UniProt P41161 1-510); settings: protein: recombinant; tags: N-terminal GST; dsDNA, one strand shown
Procedure, shortened: as §1

[3] = biological target: HSF1 (Homo sapiens, UniProt Q00613 1-529); settings: protein: recombinant; tags: N-terminal GST; chain copies: 3; dsDNA, one strand shown
Procedure, shortened: as §1

[4] = biological target: T2, SPIC (Homo sapiens, UniProt Q8N5J4 1-248); settings: protein: recombinant; tags: N-terminal GST; dsDNA, one strand shown
T2 sequence: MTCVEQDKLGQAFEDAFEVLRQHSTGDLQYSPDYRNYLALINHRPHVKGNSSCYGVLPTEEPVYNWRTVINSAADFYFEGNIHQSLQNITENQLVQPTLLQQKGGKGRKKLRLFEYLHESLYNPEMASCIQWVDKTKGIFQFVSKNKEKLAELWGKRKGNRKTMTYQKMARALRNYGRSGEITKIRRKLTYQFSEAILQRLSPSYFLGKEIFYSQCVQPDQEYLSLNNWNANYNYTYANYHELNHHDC
Procedure, shortened: as §1

[5] = biological target: ELF4 (Homo sapiens, UniProt Q99607 1-663); settings: protein: recombinant; tags: N-terminal GST; dsDNA, one strand shown
Procedure, shortened: as §1

[6] = biological target: T3, ELK4 (Homo sapiens, UniProt P28324-2 1-405); settings: protein: recombinant; tags: N-terminal GST; dsDNA, one strand shown
T3 sequence: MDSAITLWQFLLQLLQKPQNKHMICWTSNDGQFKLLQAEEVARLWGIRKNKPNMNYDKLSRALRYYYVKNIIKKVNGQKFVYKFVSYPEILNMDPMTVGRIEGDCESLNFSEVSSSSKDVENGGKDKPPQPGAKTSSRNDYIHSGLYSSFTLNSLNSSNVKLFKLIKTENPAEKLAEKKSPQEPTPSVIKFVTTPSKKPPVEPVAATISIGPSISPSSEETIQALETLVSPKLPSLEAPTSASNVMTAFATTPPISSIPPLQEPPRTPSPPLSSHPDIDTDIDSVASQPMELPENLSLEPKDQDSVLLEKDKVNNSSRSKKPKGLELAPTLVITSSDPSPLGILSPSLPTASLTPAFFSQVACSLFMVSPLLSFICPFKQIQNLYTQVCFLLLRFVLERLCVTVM
Procedure, shortened: as §1

[7] = biological target: T4, ETV2 (Homo sapiens, UniProt O00321 1-342); settings: protein: recombinant; tags: N-terminal GST; dsDNA, one strand shown
T4 sequence: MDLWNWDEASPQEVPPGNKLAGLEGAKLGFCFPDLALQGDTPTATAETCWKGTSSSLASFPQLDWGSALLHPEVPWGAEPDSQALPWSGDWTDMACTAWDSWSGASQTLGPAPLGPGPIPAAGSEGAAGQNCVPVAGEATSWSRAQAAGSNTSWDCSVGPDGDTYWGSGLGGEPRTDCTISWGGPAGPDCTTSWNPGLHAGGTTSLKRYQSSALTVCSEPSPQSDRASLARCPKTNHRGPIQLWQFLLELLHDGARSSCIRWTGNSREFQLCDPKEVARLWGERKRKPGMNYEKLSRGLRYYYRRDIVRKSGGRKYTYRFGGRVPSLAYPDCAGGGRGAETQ
Procedure, shortened: as §1

[8] = biological target: T5, ELF3 (Homo sapiens, UniProt P78545 1-371); settings: protein: recombinant; tags: N-terminal GST; dsDNA, one strand shown
T5 sequence: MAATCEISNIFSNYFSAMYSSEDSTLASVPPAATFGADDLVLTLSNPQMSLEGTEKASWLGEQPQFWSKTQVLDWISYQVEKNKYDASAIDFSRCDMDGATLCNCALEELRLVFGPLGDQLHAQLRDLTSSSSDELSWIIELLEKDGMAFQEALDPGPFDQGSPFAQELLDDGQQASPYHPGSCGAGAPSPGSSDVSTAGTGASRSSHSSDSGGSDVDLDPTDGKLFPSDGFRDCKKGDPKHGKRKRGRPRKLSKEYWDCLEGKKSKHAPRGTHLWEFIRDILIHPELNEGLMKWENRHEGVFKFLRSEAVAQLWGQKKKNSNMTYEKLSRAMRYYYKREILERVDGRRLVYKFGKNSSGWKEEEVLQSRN
Procedure, shortened: as §1

[9] = biological target: CRX (Homo sapiens, UniProt O43186 1-299); settings: protein: recombinant; tags: N-terminal GST; dsDNA, one strand shown
Procedure, shortened: as §1

[10] = biological target: ETV1 (Homo sapiens, UniProt P50549 1-477); settings: protein: recombinant; tags: N-terminal GST; dsDNA, one strand shown
Procedure, shortened: as §1

[11] = biological target: T6, ERF (Homo sapiens, UniProt P50548 1-548); settings: protein: recombinant; tags: N-terminal GST; dsDNA, one strand shown
T6 sequence: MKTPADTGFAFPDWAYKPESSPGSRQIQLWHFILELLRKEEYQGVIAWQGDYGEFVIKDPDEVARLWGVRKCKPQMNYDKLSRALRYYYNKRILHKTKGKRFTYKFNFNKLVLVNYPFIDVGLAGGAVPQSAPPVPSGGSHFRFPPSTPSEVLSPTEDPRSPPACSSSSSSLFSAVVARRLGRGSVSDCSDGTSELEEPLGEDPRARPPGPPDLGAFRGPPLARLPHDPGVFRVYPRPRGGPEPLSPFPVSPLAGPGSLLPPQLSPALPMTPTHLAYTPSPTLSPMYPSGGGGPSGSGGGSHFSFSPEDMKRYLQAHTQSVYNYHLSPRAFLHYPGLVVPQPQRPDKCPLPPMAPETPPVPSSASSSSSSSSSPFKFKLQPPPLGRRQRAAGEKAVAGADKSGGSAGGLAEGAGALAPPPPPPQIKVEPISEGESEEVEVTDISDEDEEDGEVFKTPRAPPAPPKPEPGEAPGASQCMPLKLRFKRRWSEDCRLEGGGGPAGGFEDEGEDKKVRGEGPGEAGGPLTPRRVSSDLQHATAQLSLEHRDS
Procedure, shortened: as §1

[12] = biological target: T7, ETV3L (Homo sapiens, UniProt Q6ZN32 1-361); settings: protein: recombinant; tags: N-terminal GST; dsDNA, one strand shown
T7 sequence: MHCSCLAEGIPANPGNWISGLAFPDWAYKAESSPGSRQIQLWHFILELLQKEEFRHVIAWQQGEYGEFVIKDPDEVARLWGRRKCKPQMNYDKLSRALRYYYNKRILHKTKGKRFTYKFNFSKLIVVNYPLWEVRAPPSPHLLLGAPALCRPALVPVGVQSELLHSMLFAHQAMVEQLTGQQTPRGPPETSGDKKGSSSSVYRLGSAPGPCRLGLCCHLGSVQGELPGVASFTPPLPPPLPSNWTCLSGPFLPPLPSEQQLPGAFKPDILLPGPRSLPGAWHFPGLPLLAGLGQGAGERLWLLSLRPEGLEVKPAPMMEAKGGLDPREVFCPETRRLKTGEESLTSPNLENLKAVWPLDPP
Procedure, shortened: as §1

[13] = biological target: T8, ETS2 (Homo sapiens, UniProt P15036 1-469); settings: protein: recombinant; tags: N-terminal GST; dsDNA, one strand shown
T8 sequence: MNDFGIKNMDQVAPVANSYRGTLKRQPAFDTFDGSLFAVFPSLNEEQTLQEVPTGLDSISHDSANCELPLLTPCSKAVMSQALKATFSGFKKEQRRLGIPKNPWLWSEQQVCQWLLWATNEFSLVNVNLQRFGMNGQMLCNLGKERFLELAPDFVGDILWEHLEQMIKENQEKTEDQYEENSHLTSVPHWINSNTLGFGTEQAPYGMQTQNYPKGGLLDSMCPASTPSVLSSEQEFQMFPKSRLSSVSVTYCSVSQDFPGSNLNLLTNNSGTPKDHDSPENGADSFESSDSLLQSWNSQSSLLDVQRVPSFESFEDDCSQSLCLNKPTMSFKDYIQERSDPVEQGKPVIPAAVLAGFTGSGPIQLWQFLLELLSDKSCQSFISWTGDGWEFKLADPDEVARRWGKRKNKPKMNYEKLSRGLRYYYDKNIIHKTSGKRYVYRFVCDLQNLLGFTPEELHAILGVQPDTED
Procedure, shortened: as §1

[14] = biological target: T9, SPDEF (Homo sapiens, UniProt O95238 1-335); settings: protein: recombinant; tags: N-terminal GST; dsDNA, one strand shown
T9 sequence: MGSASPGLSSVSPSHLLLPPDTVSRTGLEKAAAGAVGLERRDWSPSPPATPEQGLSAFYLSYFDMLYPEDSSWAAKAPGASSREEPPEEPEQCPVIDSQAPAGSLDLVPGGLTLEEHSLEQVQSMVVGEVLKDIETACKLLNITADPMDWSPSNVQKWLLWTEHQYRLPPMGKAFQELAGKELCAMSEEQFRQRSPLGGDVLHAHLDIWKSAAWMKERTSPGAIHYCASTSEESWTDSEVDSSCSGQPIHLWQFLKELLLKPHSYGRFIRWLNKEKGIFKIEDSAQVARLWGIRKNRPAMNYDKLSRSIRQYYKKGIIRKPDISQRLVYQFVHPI
Procedure, shortened: as §1

[15] = biological target: T10, ETV7 (Homo sapiens, UniProt Q9Y603 1-341); settings: protein: recombinant; tags: N-terminal GST; dsDNA, one strand shown
T10 sequence: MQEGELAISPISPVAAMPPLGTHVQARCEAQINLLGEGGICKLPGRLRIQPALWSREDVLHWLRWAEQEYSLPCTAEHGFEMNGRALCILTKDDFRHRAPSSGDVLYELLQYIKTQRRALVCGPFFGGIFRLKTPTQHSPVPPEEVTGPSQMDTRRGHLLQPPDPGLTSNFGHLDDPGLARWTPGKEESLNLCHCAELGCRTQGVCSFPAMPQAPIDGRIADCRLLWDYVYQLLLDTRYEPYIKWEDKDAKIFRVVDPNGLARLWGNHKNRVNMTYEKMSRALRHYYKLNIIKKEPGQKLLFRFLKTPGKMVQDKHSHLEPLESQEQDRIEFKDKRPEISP
Procedure, shortened: as §1

[16] = biological target: T11, ELF5 (Homo sapiens, UniProt Q9UKW6-2 1-255); settings: protein: recombinant; tags: N-terminal GST; dsDNA, one strand shown
T11 sequence: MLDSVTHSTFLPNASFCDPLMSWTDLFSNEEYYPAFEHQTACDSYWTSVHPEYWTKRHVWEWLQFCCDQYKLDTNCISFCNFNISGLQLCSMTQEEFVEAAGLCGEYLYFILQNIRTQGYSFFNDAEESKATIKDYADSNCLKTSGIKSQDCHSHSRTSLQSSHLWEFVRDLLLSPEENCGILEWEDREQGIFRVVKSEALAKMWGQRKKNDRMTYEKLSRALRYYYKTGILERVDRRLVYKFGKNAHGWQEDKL
Procedure, shortened: as §1

[17] = biological target: T12, ETV3 (Homo sapiens, UniProt P41162-2 1-143); settings: protein: recombinant; tags: N-terminal GST; dsDNA, one strand shown
T12 sequence: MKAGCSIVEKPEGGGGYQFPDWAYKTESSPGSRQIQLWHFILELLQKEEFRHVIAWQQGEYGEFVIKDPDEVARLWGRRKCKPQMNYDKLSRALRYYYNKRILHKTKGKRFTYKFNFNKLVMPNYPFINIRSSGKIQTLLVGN
Procedure, shortened: as §1

[18] = biological target: ETV6 (Homo sapiens, UniProt P41212 1-452); settings: protein: recombinant; tags: N-terminal GST; dsDNA, one strand shown
Procedure, shortened: as §1

Chain of CRX (O43186 whole entry): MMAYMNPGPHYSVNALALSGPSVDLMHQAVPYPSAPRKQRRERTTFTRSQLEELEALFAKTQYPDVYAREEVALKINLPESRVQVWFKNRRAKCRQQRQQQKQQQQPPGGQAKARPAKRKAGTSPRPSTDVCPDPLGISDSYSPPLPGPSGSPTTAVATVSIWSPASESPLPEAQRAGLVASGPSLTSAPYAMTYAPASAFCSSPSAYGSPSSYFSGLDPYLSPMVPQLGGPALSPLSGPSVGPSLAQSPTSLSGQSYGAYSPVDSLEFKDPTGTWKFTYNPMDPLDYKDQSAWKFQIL
Chain of HSF1 (Q00613 whole entry): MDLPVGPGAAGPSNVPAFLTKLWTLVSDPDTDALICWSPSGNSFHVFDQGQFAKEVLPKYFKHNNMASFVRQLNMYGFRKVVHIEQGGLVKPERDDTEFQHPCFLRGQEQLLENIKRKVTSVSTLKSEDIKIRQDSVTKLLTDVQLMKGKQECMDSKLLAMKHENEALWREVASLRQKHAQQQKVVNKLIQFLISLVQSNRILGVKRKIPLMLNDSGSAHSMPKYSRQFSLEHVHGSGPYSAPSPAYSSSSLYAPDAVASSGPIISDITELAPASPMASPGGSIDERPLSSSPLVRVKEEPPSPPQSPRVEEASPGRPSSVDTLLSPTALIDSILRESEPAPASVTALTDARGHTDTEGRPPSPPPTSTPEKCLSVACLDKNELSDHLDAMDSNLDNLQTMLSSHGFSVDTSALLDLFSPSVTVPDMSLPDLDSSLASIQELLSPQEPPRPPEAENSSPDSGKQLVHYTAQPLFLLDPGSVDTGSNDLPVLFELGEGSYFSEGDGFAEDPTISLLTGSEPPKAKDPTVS
Chain of ETV5 (P41161 whole entry): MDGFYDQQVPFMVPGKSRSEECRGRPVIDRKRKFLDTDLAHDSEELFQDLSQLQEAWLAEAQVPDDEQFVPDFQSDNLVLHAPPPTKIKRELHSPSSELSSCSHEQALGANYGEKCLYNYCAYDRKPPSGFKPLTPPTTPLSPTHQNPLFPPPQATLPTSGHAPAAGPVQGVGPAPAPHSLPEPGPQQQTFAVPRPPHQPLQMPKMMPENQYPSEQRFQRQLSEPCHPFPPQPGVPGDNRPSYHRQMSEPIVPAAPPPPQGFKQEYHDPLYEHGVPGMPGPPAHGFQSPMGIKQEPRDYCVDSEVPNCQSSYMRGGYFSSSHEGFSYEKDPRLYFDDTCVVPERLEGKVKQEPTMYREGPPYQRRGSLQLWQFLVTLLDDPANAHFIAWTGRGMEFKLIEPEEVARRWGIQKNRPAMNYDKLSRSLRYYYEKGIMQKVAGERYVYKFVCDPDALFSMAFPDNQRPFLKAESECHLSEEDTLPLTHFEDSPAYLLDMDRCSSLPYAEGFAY
Chain of ETV1 (P50549 whole entry): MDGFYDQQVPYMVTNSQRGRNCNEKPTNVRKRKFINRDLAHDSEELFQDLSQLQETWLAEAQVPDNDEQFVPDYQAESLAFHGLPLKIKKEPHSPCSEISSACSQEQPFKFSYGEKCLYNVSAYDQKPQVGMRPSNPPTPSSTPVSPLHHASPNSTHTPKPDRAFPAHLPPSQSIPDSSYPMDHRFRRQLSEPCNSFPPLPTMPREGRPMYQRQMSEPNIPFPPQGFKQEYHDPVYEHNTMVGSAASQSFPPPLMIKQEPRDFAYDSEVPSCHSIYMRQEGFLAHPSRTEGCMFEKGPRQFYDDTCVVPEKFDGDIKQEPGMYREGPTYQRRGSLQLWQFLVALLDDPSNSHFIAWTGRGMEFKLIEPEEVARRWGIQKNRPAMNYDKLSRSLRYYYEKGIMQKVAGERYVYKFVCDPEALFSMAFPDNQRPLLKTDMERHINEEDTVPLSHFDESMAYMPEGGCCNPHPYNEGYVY
Chain of ELF4 (Q99607 whole entry): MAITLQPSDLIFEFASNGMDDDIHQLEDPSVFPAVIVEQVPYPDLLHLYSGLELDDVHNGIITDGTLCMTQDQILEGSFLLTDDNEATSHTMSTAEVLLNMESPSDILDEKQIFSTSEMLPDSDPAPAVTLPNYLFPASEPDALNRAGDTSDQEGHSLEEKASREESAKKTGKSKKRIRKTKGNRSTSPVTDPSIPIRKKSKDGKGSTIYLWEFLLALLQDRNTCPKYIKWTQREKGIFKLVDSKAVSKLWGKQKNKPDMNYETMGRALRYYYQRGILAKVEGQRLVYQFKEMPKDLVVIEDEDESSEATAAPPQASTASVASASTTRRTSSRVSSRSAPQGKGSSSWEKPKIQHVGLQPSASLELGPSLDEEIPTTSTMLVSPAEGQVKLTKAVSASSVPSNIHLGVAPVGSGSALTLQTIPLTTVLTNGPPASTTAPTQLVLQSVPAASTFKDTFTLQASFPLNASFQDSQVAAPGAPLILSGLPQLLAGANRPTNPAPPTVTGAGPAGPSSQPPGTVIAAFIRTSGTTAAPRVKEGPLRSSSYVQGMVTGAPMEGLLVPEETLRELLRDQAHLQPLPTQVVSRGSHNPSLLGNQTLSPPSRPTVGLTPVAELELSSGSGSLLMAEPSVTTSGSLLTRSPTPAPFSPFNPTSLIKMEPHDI
Chain of ETV6 (P41212 whole entry): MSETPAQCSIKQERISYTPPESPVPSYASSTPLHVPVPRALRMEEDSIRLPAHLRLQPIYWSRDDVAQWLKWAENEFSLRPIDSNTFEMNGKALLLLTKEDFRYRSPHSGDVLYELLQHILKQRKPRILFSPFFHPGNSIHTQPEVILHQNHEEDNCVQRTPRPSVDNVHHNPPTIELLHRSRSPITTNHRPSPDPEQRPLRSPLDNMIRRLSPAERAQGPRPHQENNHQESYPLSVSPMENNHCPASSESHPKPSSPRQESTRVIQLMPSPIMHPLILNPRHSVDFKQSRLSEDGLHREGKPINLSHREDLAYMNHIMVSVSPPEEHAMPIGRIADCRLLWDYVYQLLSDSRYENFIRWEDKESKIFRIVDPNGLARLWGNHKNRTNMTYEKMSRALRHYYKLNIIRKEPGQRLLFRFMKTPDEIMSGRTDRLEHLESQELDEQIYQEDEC

For ACTCCC, the binding signal [1] was 1.32 fold enrichment (6-mer frequency, TF over GST control), the binding signal [2] was 1.42 fold enrichment (6-mer frequency, TF over GST control) and the binding signal [3] was 1.15 fold enrichment (6-mer frequency, TF over GST control). The binding signal [4] was 1.46 fold enrichment (6-mer frequency, TF over GST control), the binding signal [5] was 1.31 fold enrichment (6-mer frequency, TF over GST control) and the binding signal [6] was 1.32 fold enrichment (6-mer frequency, TF over GST control). For the same sequence, the binding signal [7] was 1.11 fold enrichment (6-mer frequency, TF over GST control), the binding signal [8] was 1.25 fold enrichment (6-mer frequency, TF over GST control) and the binding signal [9] was 1.13 fold enrichment (6-mer frequency, TF over GST control). The binding signal [10] was 1.25 fold enrichment (6-mer frequency, TF over GST control), the binding signal [11] was 1.44 fold enrichment (6-mer frequency, TF over GST control) and the binding signal [12] was 1.19 fold enrichment (6-mer frequency, TF over GST control). For the same sequence, the binding signal [13] was 1.27 fold enrichment (6-mer frequency, TF over GST control), the binding signal [14] was 1.32 fold enrichment (6-mer frequency, TF over GST control) and the binding signal [15] was 1.31 fold enrichment (6-mer frequency, TF over GST control). The binding signal [16] was 1.38 fold enrichment (6-mer frequency, TF over GST control), the binding signal [17] was 1.47 fold enrichment (6-mer frequency, TF over GST control) and the binding signal [18] was 1.47 fold enrichment (6-mer frequency, TF over GST control).
